# Where a name gives a salt, the structure may show the parent alone. ± gives the standard deviation of the averaged measurements.
# Test system: E18 rat cortical neuron-glia co-culture
# Test: fiber score / MBP score (myelination specific beyond OL differentiation) (ratio); higher = more myelination-specific MBP alignment
# Settings: 1 µM; treatment time: 8 days (DIV5-DIV13)
# How it was run: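 Papain-dissociated primary E18 rat cortical co-cultures, plated at 20,000 cells/well on poly-d-lysine/laminin 96-well plates, were exposed to library compounds at 1 or 5 µM in myelination medium between DIV5 and DIV13. Following fixation in 4 % paraformaldehyde, cultures were stained for MBP, Olig2 and DAPI, and four 10X fields per well were analysed in duplicate wells. Values are the ratio of fiber score (continuous MBP fiber length per Olig2+ nucleus) to MBP score (thresholded MBP area × intensity per Olig2+ nucleus).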
row,Structure (SMILES),fiber score / MBP score
1,COc1ccc2c(c1)[C@]13CCCC[C@@H]1[C@H](C2)N(C)CC3 [Dextromethorphan],1.19
2,NC1=NC(=O)C(c2ccccc2)O1 (configuration not stated) [Pemoline],0.628
3,CCCC(C)(COC(N)=O)COC(=O)NC(C)C (configuration not stated) [Carisoprodol],0.713
4,CCN(CC)CCOC(=O)C(O)(c1ccccc1)c1ccccc1 [Benactyzine],1.18
5,Cc1nnc2n1-c1ccc(Cl)cc1C(c1ccccc1)=NC2 [Alprazolam],0.628
6,CN1[C@@H]2C[C@@H](OC(=O)[C@H](CO)c3ccccc3)C[C@H]1[C@@H]1O[C@@H]12 [Scopolamine hydrobromide],0.649
7,COc1ccc2[nH]cc(CCN)c2c1 [5-Methoxytryptamine],0.779
8,CN1CC[C@]2(c3cccc(O)c3)Cc3nc4ccccc4cc3C[C@H]2C1,0.572
9,COc1cc2c(cc1OC)[C@@]13CCN4CC5=CCO[C@H]6CC(=O)N2[C@H]1[C@H]6[C@H]5C[C@H]43 [Brucine],0.957
10,C[C@]12CC[C@H](O)CC1=CC[C@@H]1[C@@H]2CC[C@]2(C)C(=O)CC[C@@H]12 [Dehydroepiandrosterone],1.25
11,COc1ccc(C(CN(C)C)C2(O)CCCCC2)cc1 (configuration not stated) [Venlafaxine],0.576
12,C=CCN1CC[C@]23c4c5ccc(O)c4O[C@H]2C(=O)CC[C@@]3(O)[C@H]1C5 [Naloxone],0.965
13,O[C@@H]1CCCC[C@H]1N1CCC(c2ccccc2)CC1 (racemic) [Vesamicol],0.528
14,CN1CC[C@]23CCCC[C@H]2[C@H]1Cc1ccc(O)cc13 [Levorphanol],0.869
15,CCC(C(N)=O)N1CCCC1=O (configuration not stated) [Etiracetam],0.904
16,Cc1ccc(-c2nc3ccc(C)cn3c2CC(=O)N(C)C)cc1 [Zolpidem],0.967
17,CN1CCN(C(=O)O[C@H]2c3nccnc3C(=O)N2c2ccc(Cl)cn2)CC1 [Eszopiclone],0.461
18,COc1cc([C@@H]2c3cc4c(cc3[C@H](O)[C@H]3COC(=O)[C@H]23)OCO4)cc(OC)c1OC [Podophyllotoxin],0.393
19,C[C@]12CC[C@H]3[C@@H](CCC4=CC(=O)CC[C@@]43C)[C@@H]1CC[C@@H]2O [Testosterone],0.988 ± 0.093
20,C[N+]1(CCC(C(N)=O)(c2ccccc2)c2ccccc2)CCCCC1 [Fenpiverinium],1.01
21,CNC1=Nc2ccc(Cl)cc2C(c2ccccc2)=[N+]([O-])C1 [Chlordiazepoxide],0.994
22,CC(O)(CS(=O)(=O)c1ccc(F)cc1)C(=O)Nc1ccc(C#N)c(C(F)(F)F)c1 (configuration not stated) [Bicalutamide],0.676
23,Oc1ccc2c3c1O[C@H]1c4[nH]c5ccccc5c4C[C@@]4(O)[C@@H](C2)N(CC2CC2)CC[C@]314 [Naltrindole],0.716
24,C[C@]12CCC(=O)C=C1CC[C@@H]1[C@@H]2CC[C@@]2(C)[C@H]1CC[C@]2(C)O [Methyltestosterone],0.609
25,CNC(=O)Oc1ccc2c(c1)[C@]1(C)CCN(C)[C@@H]1N2C [Physostigmine],0.593
26,O=C1Nc2ccc(Cl)cc2C(c2ccccc2Cl)=NC1O (configuration not stated) [Lorazepam],0.711
27,CS(=O)(=O)Nc1ccc(Cc2noc(-c3ccc4[nH]cc(CCN)c4c3)n2)cc1,0.563

# Source: the supplement of paper PMC4840960
